In PubChem BioAssay (NCATS):
Results filed as inconclusive are left out. Active and inactive are the calls of the source. The call rests on the fitted dose curve; in most records, active means well fitted curve in the direction sought with a large enough effect; inconclusive means small, poorly fitted or top-dose-only effect, or another doubt; inactive means no such curve, though single readings can be large; an effect the other way counts as inactive or inconclusive.

Experiments:
[1] = P-glycoprotein substrates identified in KB-8-5-11 adenocarcinoma cell line, qHTS therapeutic library screen (AID 1346987); further: nearly all actives have a fitted effect of over 65% in size; further: potency means the concentration at half of the fitted maximal effect; on activity change, negative = cytotoxicity: on the % scale 0 is the no-effect control and ±100 the full control effect
In short: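 KB-8-5-11: colchicine-selected sub-line of KB-3-1 over-expressing P-gp; assay medium lacked colchicine. 72 h drug exposure at 37 degree C, CellTiter-Glo.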

[2] = system: Zika virus NS2B-NS3 protease (linked construct); assay: Primary screen NINDS Rhodamine qHTS for Zika virus inhibitors (AID 1347160); further: nearly all actives have a fitted effect of over 55% in size
In short: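 Kinetic fluorescence (Ex 480 nm, Em 540 nm) over 15 min with 1.5 microM Rhodamine110 peptide and 25 nM linked protease.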

[3] = target: Calcium and integrin-binding protein 1 (Homo sapiens) (UniProt Q99828); assay: Primary qHTS for Identification of Calcium Integrin Binding Protein 1 (CIB1) Competitor (AID 1508620);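 further: GST tagged CIB1 binding a fluorescein labelled alphaIIb integrin peptide tracer; top concentration of the series differs between compounds; on the % scale 0 is the no-effect control and ±100 the full control effect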
Sequence of Calcium and integrin-binding protein 1 (Homo sapiens) (Q99828 whole entry, looked up): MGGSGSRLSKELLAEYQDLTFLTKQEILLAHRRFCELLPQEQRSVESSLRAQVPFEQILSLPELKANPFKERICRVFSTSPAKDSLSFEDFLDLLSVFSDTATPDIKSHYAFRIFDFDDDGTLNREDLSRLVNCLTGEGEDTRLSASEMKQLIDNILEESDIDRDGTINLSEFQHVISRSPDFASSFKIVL
In short: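 Fluorescence polarization competition: CIB1-GST (1 uM final) preincubated with compound 15 min at room temperature, then FITC-labeled alphaIIb peptide (100 nM final) added for another 15 min. Polarization read at Ex 480/Em 540.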

[4] = target: Phospholipid hydroperoxide glutathione peroxidase GPX4 (Homo sapiens) (UniProt P36969); assay: Primary qHTS Assay for Inhibitors of Recombinant Selenoprotein Glutathione Peroxidase 4 (GPX4) (AID 1845192); further: nearly all actives have a fitted effect of over 65% in size; on activity change, negative = inhibition: on the % scale 0 is the no-effect control and ±100 the full control effect
Sequence of Phospholipid hydroperoxide glutathione peroxidase GPX4 (Homo sapiens) (P36969 whole entry, looked up): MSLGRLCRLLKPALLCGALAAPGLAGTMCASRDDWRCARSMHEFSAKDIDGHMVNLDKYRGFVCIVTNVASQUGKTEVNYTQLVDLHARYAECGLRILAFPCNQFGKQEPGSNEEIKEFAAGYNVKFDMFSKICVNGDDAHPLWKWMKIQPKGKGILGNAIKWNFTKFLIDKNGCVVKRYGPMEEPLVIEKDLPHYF
In short: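 GR-coupled readout: 100 nM GR, 1 mM GSH, 0.5 mM NADPH; NADPH fluorescence (ex 340/em 450 nm) read at t=0 and after 15 min RT. GPX4 200 nM, preincubated 30 min with compound; substrate 0.5 mM CHP.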

[5] = target: Luciferin 4-monooxygenase (Photinus pyralis) (UniProt P08659); assay: Primary firefly luciferase (FLuc) qHTS assay for identification of artifact compounds. (AID 1845220); conditions: outcome: dose series up to 54.1 µM unless noted; further: nearly all actives have a fitted effect of over 60% in size;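 on activity change, negative = inhibition: plate controls were DMSO vehicle for no effect and no enzyme for full effect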
In short: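 In this counter-screen for luciferase artifacts, test compounds met substrate (10 uM each luciferin and ATP) before 10 nM enzyme started the reaction. Light output was measured 5 min later.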

[6] = system: Nanoluciferase (engineered Oplophorus gracilirostris luciferase); assay: Primary Nanoluciferase (NLuc) qHTS assay for identification of artifact compounds. (AID 1845222);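 further: NLuc secreted into diluted conditioned medium of S16 cells; 0% = DMSO and -100% = no enzyme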
In short: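 Using secreted nanoluciferase in S16 culture medium (0.22 um filtered, 1:55 dilution), compounds were preincubated 15 min at RT. Signal was generated with Nano-Glo reagent (1:100) over 5 min.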

CRL-7250 = normal cell line; assay: Cytotoxic Profiling of Annotated Libraries Using Quantitative High-Throughput Screening (AID 1296008); conditions: Five cell lines viability, CellTiter-Glo ATP luminescence, 48-72 h; max response: active compounds read low; further: nearly all actives have a fitted effect of over 60% in size; further: potency means the concentration at half of the fitted maximal effect; on max response: on the % scale 0 is the no-effect control and ±100 the full control effect
In short: (§1)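 Compounds were pin-transferred onto cells and incubated 48 or 72 hr at 37 degree Celsius, 95% humidity. CellTiter-Glo was added, plates sat 10 min at room temperature, then ATP-coupled luminescence was imaged as the viability read-out.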

NIH3T3 = assay: as above; conditions: Five cell lines viability, CellTiter-Glo ATP luminescence, 48-72 h; max response: active compounds read low
In short: as §1

C33A = assay: Primary qHTS to identify gynecologic anti-cancer compounds using libraries of approved drugs and bioactive compounds (AID 1345084); conditions: Gynecologic cancer cell panel viability, ATPlite luminescence, 48 h; series mostly up to 57.5 µM; further: on the % scale 0 is the no-effect control and ±100 the full control effect; nearly all actives have a fitted effect of over 55% in size
In short: (§2)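 Cells, 1,000 per well, plated 16 h, then exposed 48 h at 37 C to compounds. Viability by ATPlite luminescence after 15 min at room temperature.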

CAOV3 = assay: as above; conditions: Gynecologic cancer cell panel viability, ATPlite luminescence, 48 h; series mostly up to 57.5 µM
In short: as §2

CASKI = assay: as above; conditions: Gynecologic cancer cell panel viability, ATPlite luminescence, 48 h; series mostly up to 57.5 µM
In short: as §2

Es-2 = assay: as above; conditions: Gynecologic cancer cell panel viability, ATPlite luminescence, 48 h; series mostly up to 57.5 µM
In short: as §2

HeLa = assay: as above; conditions: Gynecologic cancer cell panel viability, ATPlite luminescence, 48 h; series mostly up to 57.5 µM
In short: as §2

Hek293T = assay: as above; conditions: Gynecologic cancer cell panel viability, ATPlite luminescence, 48 h, control line for the selectivity index; series mostly up to 57.5 µM
In short: as §2

JEG-3 = assay: as above; conditions: Gynecologic cancer cell panel viability, ATPlite luminescence, 48 h; series mostly up to 57.5 µM
In short: as §2

OV90 = assay: as above; conditions: Gynecologic cancer cell panel viability, ATPlite luminescence, 48 h; series mostly up to 57.5 µM
In short: as §2

PA-1 = assay: as above; conditions: Gynecologic cancer cell panel viability, ATPlite luminescence, 48 h; series mostly up to 57.5 µM
In short: as §2

Tov-21-G = assay: as above; conditions: Gynecologic cancer cell panel viability, ATPlite luminescence, 48 h; series mostly up to 57.5 µM
In short: as §2

Tov112D = assay: as above; conditions: Gynecologic cancer cell panel viability, ATPlite luminescence, 48 h; series mostly up to 57.5 µM
In short: as §2

[7] = target: Glutathione peroxidase 1 (Homo sapiens) (UniProt P07203); assay: Primary qHTS Assay for Inhibitors of Recombinant Selenoprotein Glutathione Peroxidase 1 (GPX1) (AID 1845191); further: nearly all actives have a fitted effect of over 65% in size
Sequence of Glutathione peroxidase 1 (Homo sapiens) (P07203 whole entry, looked up): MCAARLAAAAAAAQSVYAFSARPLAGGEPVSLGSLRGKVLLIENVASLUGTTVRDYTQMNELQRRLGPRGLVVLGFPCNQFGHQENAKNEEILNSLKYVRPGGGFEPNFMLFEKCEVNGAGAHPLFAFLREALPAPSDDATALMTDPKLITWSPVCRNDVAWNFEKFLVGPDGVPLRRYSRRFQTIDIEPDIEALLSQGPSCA
In short: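 Recombinant GPX1 (10 nM final) was preincubated with compound for 30 min at room temperature, then reacted with 1 mM GSH, 0.5 mM CHP, 0.5 mM NADPH and 100 nM glutathione reductase; NADPH fluorescence (340/450 nm) was read at 0 and 15 min.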

C[C@@H]1CCC2[C@@H](C)C(=O)OC3O[C@@]4(C)CCC1[C@]32OO4 (some centres undefined)
inactive: Potency [1] | Potency [2] | Potency [3] | Potency [4] | outcome [5] | Potency [6] | max response (CRL-7250) -1.83% | max response (NIH3T3) -13.5% | Potency (C33A) | Potency (CAOV3) | Potency (CASKI) | Potency (Es-2) | Potency (HeLa) | Potency (Hek293T) | Potency (JEG-3) | Potency (OV90) | Potency (PA-1) | Potency (Tov-21-G) | Potency (Tov112D)

COC(=O)[C@@]1(C)C(=O)C=C[C@]2(C)c3c(O)cc(C(C)C)cc3[C@H](O)[C@@H](OC(C)=O)C12 (some centres undefined)
inactive: Potency [1] | Potency [2] | Potency [3] | Potency [7] | Potency [4] | Potency [6] | outcome (CRL-7250) | max response (NIH3T3) -1.38% | Potency (C33A) | Potency (CAOV3) | Potency (CASKI) | Potency (Es-2) | Potency (HeLa) | Potency (Hek293T) | Potency (JEG-3) | Potency (OV90) | Potency (PA-1) | Potency (Tov-21-G) | Potency (Tov112D)

C=C(CO)[C@@]12O[C@@H]1[C@@]1(C)C(=CC2=O)CC[C@@H](O)[C@@H]1C
inactive: Potency [2] | Potency [3] | Potency [7] | Potency [4] | outcome [5] | Potency [6] | Potency (CASKI) | Potency (HeLa) | Potency (JEG-3)
active: Potency [1] 13 µM | Potency (NIH3T3) 7.31 µM

COc1cc2c(cc1O)C1(C)CCC(O)C(C)(C)C1CC2=O (centres undefined)
inactive: Potency [1] | Potency [3] | Potency [7] | Potency [4] | Potency [6] | outcome (NIH3T3) | Potency (C33A) | Potency (CAOV3) | Potency (CASKI) | Potency (Es-2) | Potency (HeLa) | Potency (Hek293T) | Potency (JEG-3) | Potency (OV90) | Potency (PA-1) | Potency (Tov-21-G) | Potency (Tov112D)

Cc1ncc(OC[C@@]2(c3cccc(F)c3)C[C@H]2C(=O)Nc2ccc(F)cn2)c(C)n1
inactive: Potency [3] | Potency [7] | Potency [4] | outcome (NIH3T3)

C/C=C(\C)C(=O)OC1CC2C(CC=C3CC(OC4CC(OC)C(OC5CC(OC)C(OC6CC(OC)C(OC7CC(OC)C(O)C(C)O7)C(C)O6)C(C)O5)C(C)O4)CCC32C)C2(O)CCC(C(C)=O)C12C (centres undefined)
inactive: outcome [1] inactive [at 9.29 µM] | Potency [2] | Potency [3] | Potency [7] | Potency [4] | activity change, negative = inhibition [5] 3.09% [at 11.6 µM] | activity, negative = inhibition [6] 1.71% [at 11.6 µM] | max response (CRL-7250) -2.08% | outcome (NIH3T3) | activity change, negative = cytotoxicity (C33A) -3.2% [at 11.6 µM] | activity change, negative = cytotoxicity (CAOV3) 3.23% [at 11.6 µM] | activity change, negative = cytotoxicity (CASKI) -11.1% [at 11.6 µM] | activity change, negative = cytotoxicity (Es-2) -0.231% [at 11.6 µM] | activity change, negative = cytotoxicity (HeLa) 9.98% [at 11.6 µM] | activity change, negative = cytotoxicity (Hek293T) -2.97% [at 11.6 µM] | activity change, negative = cytotoxicity (JEG-3) -3.8% [at 11.6 µM] | activity change, negative = cytotoxicity (OV90) -21.5% [at 11.6 µM] | activity change, negative = cytotoxicity (PA-1) -6.71% [at 11.6 µM] | activity change, negative = cytotoxicity (Tov-21-G) 1.18% [at 11.6 µM] | activity change, negative = cytotoxicity (Tov112D) -0.393% [at 11.6 µM]

CCCCOC(=O)c1ccnc2cc(C(OCCN3CCCCC3)c3ccccc3Cl)sc12 (centres undefined)
inactive: Potency [2] | Potency [3] | Potency [7] | Potency [4] | outcome [5] | Potency [6] | max response (CRL-7250) -4.2% | max response (NIH3T3) -3.89% | Potency (C33A) | Potency (CAOV3) | Potency (CASKI) | Potency (Es-2) | Potency (HeLa) | Potency (Hek293T) | Potency (JEG-3) | Potency (OV90) | Potency (PA-1) | Potency (Tov-21-G) | Potency (Tov112D)
